Experimental data from PubChem BioAssay AID1626 (SRMLSC, 2009).
In all, about 220,000 compounds went through this assay and about 2,000 (0.91%) were called active. Inconclusive results (about 2%) are left out. These entries were drawn from the full list. Results with a measured potency or affinity are listed apart. A number with no mark means an inactive call. Rule as the data show it: inconclusive = inhibition above about 80% without an active follow-up result; inactive = below that; test concentration not stated here.

Assay: M. tuberculosis H37Rv growth inhibitors, H37Rv strain (AID 1626);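 also: bacteria incubated seven days before Alamar blue readout; 0% = bacteria only wells and 100% = bacteria with antibiotic wells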
Conditions: stronger effect = higher value, concentration not given here

Structure (SMILES) | inhibition [%]
COC(=O)[C@@H]1CCCN1C(=O)CCc1nnc(C2CCCCC2)o1 | 3.78
COc1ccc(NC(=O)O/N=C2/CCCc3ccc(OC)cc32)cc1 | -0.42
Cc1nc(CSc2ccc(Cl)cc2)cc(N2CCOCC2)n1 | -2.98
O=S(=O)(Cc1cc(N2CCOCC2)nc(-c2ccccn2)n1)c1ccccc1 | 2.59
O=C(Nc1ccc2c(c1)OCO2)c1ccc(S(=O)(=O)N2CCCC2)cc1 | -0.32
CCOc1ccc(NC(=O)c2ccc(CNc3c(N4CCCC4)c(=O)c3=O)cc2)cc1 | 67.9
Fc1cccc(F)c1/C=C/c1ccc2ccccc2n1 | 7.53
CC(=O)Oc1c(Cl)cc(Cl)cc1/C=C/c1ccc2ccccc2n1 | 21.1
CCOc1cc(/C=C/c2ccc3cccc([N+](=O)[O-])c3n2)cc(Cl)c1O | 0.72
Nc1nccc(/C=C/c2c(F)cccc2Cl)n1 | 0.04
Clc1ccccc1OCc1nn[nH]n1 | -3.82
Cn1cc2cccc([N+](=O)[O-])c2n1 | -0.35
O=C(/C=C/c1ccco1)Nc1ccc2c(c1)OCO2 | 2.3
Nc1nc(N2CCN(c3ccc(Cl)cc3)CC2)n[nH]1 | 6.82
CCCCc1ncc(CN2CCCC(C(=O)c3ccc(SC)cc3)C2)[nH]1 (stereo unspecified) | 1.38
CSc1ccc(C(=O)C2CCCN(Cc3ccn[nH]3)C2)cc1 (stereo unspecified) | 2.84
CCOC(=O)c1cc(-c2ccco2)nc2c1c(C)nn2-c1cccc(Cl)c1 | -0.03
O=C(NCC1CCCCC1)c1cc([N+](=O)[O-])ccc1N1CCOCC1 | 6.09
CC(NC(=O)c1ccc(F)cc1)c1ccc2c(c1)CCCC2 (stereo unspecified) | 1.58
CC(NC(=O)c1ccccc1Br)c1ccc2c(c1)CCCC2 (stereo unspecified) | 6.54
CCC(Sc1ncnc2c1nnn2-c1ccc(F)cc1)C(=O)OC (stereo unspecified) | 66.9
CCOC(=O)C(CC)Sc1ncnc2c1nnn2-c1ccc(F)cc1 (stereo unspecified) | 10.4
Cc1cc(C)cc(NC(=O)NCc2c(-c3ccccc3)noc2C)c1 | 1.42
CCOc1ccc(NC(=O)C(CC)NC(=O)c2ccccc2CO)cc1 (stereo unspecified) | 3.2
CCOc1ccc(NC(=O)c2ccccc2O)cc1 | 6.33
CN(C)/C=N/c1cc(=O)n(Cc2ccccc2)c(=O)n1C | -11.1

Structure (SMILES) | inhibition [%]
O=c1oc2ccc3ccccc3c2cc1-c1nnc(-c2ccccc2)o1 | 77.2
COc1ccc2oc(=O)c(-c3nc4ccccc4o3)cc2c1 | 2.35
COc1ccc(-c2nnc(-c3cc4c(ccc5ccccc54)oc3=O)o2)cc1 | -4.32
O=c1oc2ccccc2cc1-c1nc2ccccc2o1 | 8.96
C=CCn1c(-c2ccccc2)nc2nc3ccccc3nc21 | 5.61
CNC(=O)CSc1nnc(-c2ccncc2)n1Cc1ccccc1 | -4.15
CCOC(=O)CSC1=N/C(=C\c2cc(OC)c(OC)c(OC)c2)C(=O)N1C | 0.23
CCC1Oc2ccc(C)cc2N(Cc2cccc(C)c2)C1=O (stereo unspecified) | 17.5
CN(Cc1ncc[nH]1)C(=O)c1cc(COc2c(F)cccc2F)on1 | 0.91
O=C(/C=C/c1cccs1)N1CCCCC1 | 12.9
Cc1ccc(/C=C/C(=O)N2CC(C)CC(C)C2)o1 (stereo unspecified) | 15.8
O=C(/C=C/c1ccccc1[N+](=O)[O-])N1CCCCC1 | 3.44
CC1CN(C(=O)/C=C/c2ccc([N+](=O)[O-])s2)CC(C)O1 (stereo unspecified) | 6.46
CCc1nc2ccccc2n1Cc1ccc(F)cc1 | 3.76
CCOC(=O)N1CCC(NC(=O)Cn2cc3c(n2)CCCC3)CC1 | -5.16
Cc1ccccc1C(C(=O)NC1CCCCC1)N(C(=O)CNC(=O)c1ccco1)c1cccnc1 (stereo unspecified) | 2.42
NC1=NCC(O)=C1c1nc2ccccc2[nH]1 | 4.96
Cc1ccc(C(=O)/C=C/c2cn(CC(O)CN3CCOCC3)c3ccccc23)cc1 (stereo unspecified) | 78.3
COc1ccc(C(=O)/C=C/c2cn(CC(O)CN3CCN(C)CC3)c3ccccc23)cc1OC (stereo unspecified) | -1.8
O=Cc1cn(CC(O)CN2CCCCC2)c2ccccc12 (stereo unspecified) | -4.08
COc1ccc(C(=O)/C=C/c2cn(CC(O)CN3CCOCC3)c3ccccc23)cc1 (stereo unspecified) | 15.2
CCCCN(C)CC(O)Cn1cc(/C=C/C(=O)c2cccs2)c2ccccc21 (stereo unspecified) | 32.9
O=C(/C=C/c1cn(CC(O)CN2CCOCC2)c2ccccc12)c1cccs1 (stereo unspecified) | 4.21
C=CCNC(=O)c1ccc(-c2ccc([N+](=O)[O-])cc2)o1 | 2.72
COc1cccc(/C=C2\SC(=S)N(NC(=O)c3ccncc3)C2=O)c1 | -9.97
